Results reported in PubChem BioAssay AID652141 (The Scripps Research Institute Molecular Screening Center, 2013).
Screen size: about 5,600 compounds; about 4,500 (80%) were called active. Rule as the data show it: active = inhibition above about 10%; inactive = the rest. So high a share suggests a set chosen from earlier hits. Only a sample is shown.

Assay: inhibition of coupled GDH and TPI enzymes – biochemical, fluorescence, high throughput, artefact control for M. tuberculosis FBA inhibitor project (AID 652141)
Conditions: GDH-TPI coupled enzyme counterscreen, at 1 µM, hits give high values

| SMILES | inhibition |
| --- | --- |
| COc1ccc(-c2cc(C(=O)N(C)Cc3ccccc3)c3ccccc3n2)cc1 | -2.5% (inactive) |
| CCOC(=O)Cn1c(=O)n(Cc2ccc(OC)cc2)c(=O)c2cccnc21 | 730% [above what the read-out allows, likely interference] (active) |
| CCCCn1c(-c2cccc(C)c2)nc2cc3[nH]c(=O)c(C(C)C)nc3cc21 | 33.5% (active) |
| COc1cccc2sc3cc(NCC[C@@H]4CCCN4C)ccc3c(=O)c12 | 69.2% (active) |
| CCSc1nnc(-c2cc3c(s2)-c2ccccc2CC3)o1 | 53.8% (active) |
| CCOC(=O)c1[nH]c2ccc(OC)cc2c1NC(=O)N1CCOCC1 | 100% (active) |
| O=C(NCCc1ccccc1)c1ccc2c(c1)N(Cc1ccccc1)CCS2 | 29.2% (active) |
| COCCNc1nc(-n2nc(C)cc2C)nc2sc3c(c12)CCCC3 | 97.7% (active) |
| Cc1ccc(C2Nc3cccc4cccc(c34)N2)cc1 | 137% (active) |
| O=C1CC2(CCCCC2)Oc2ccc(OCC(=O)N3CCOCC3)cc21 | 0.92% (inactive) |
| Cc1cc(C)nc(SCc2cn3c(C)cc(C)nc3n2)n1 | 69.3% (active) |
| Cc1cc(S(=O)(=O)c2cc3ccc(O)c(C)c3oc2=O)ccc1F | 40.8% (active) |
| CC(C)=NN1C(=O)c2ccccc2NC1(C)C | 121% (active) |
| COCCCNC(=S)NCCNc1nc2cc(C)c(C)cc2cc1C#N | 60.5% (active) |
| O=c1oc2ccccc2cc1-c1cn(-c2ccccc2)c(=S)[nH]1 | 13.5% (active) |
| CN1C(=O)c2ccc(NC(=O)C3CCCCC3)cc2C1=O | -2.4% (inactive) |
| O=C(c1cc(-c2ccco2)nc2ccccc12)N(Cc1nnc(-c2ccc(Cl)cc2)o1)C1CC1 | 72.7% (active) |
| COc1ccc(-c2ccc(C(=O)NC(C)C)c3occc23)c(C)c1 | 86.3% (active) |
| CCOC(=O)c1cc2cc(C)ccc2[nH]1 | 42.5% (active) |
| CCOC(=O)CSc1nc2c(c(=O)n(Cc3ccccc3Cl)c(=O)n2C)n1C | 28.5% (active) |
| CN(CCNC(=O)c1cc2c(-c3ccccc3F)nn(C)c2s1)C1CCCCC1 | 183% (active) |
| Cc1cc(C)c2c(n1)sc1c(=O)n(-c3ccccc3)c(=O)[nH]c12 | 62.5% (active) |
| Cc1nc2ccc(NC(=O)N3CCC(c4ccccc4)C3)cc2nc1C (stereo not given) | 70.1% (active) |
| C=CCc1c(C)nc2cc(-c3ccccc3)[nH]n2c1=O | 49.2% (active) |

| SMILES | inhibition |
| --- | --- |
| O=C(Nc1ccc(-c2nnc(-c3ccccc3)o2)cc1)C1CCCO1 (stereo not given) | -0.52% (inactive) |
| CN(C)S(=O)(=O)c1ccc(N/C=C(\[N+](=O)[O-])S(=O)(=O)c2ccccc2)cc1 | -5.04% (inactive) |
| CC(=O)N1C(=O)/C(=C2\SC(=S)N(NC(=O)c3ccc(O)cc3)C2=O)c2ccccc21 | -2.52% (inactive) |
| O=C(Nc1nncs1)c1ccccc1NS(=O)(=O)c1cccs1 | 115% (active) |
| CC(C)(C)NC(=O)COc1ccc(CNc2ccc3[nH]c(=O)[nH]c3c2)cc1 | 2.64% (inactive) |
| CCCCC(NS(=O)(=O)c1ccc(C)cc1)C(=O)Oc1ccc2c3c(c(=O)oc2c1)CCC3 (stereo not given) | 68.4% (active) |
| CCOc1ccccc1C1CC(c2ccccc2)Nc2nc(N)nn21 (stereo not given) | 132% (active) |
| CN1CCc2c(sc3c2c(NCc2ccco2)nc2nnnn23)C1 | 183% (active) |
| CCCC/C=C/c1cccc2nncn12 | 54% (active) |
| COc1ccccc1-c1oc2ccccc2c1C#CCCCCO | 145% (active) |
| Cn1cc(-c2ccccc2)cc(C#N)c1=O | 79.8% (active) |
| CC[C@@H](C)[C@H](NC(=O)CCc1c(C)c2cc3c4c(oc3c(C)c2oc1=O)CCCC4)C(=O)O | 83% (active) |
| CN(C(=O)COc1ccccc1)c1nnc(-c2ccncc2)s1 | 513% [above what the read-out allows, likely interference] (active) |
| CCc1cc(=O)oc2c(C)c(OCC(=O)N3CC[C@@]4(O)CCCC[C@H]4C3)ccc12 | 99.4% (active) |
| CCOc1ccc2nc(Nc3nc4ccc(NC(C)=O)cc4s3)sc2c1 | 13.8% (active) |
| C[C@H](O)[C@@H]1C(=O)N2CCc3c([nH]c4ccccc34)[C@@H]2C[C@@H]1N(C)C(=O)Nc1ccc(F)cc1 | 182% (active) |
| CC1(C(=O)NCc2ccco2)Cc2c(-c3ccc4c(c3)OCO4)ccnc2O1 (stereo not given) | -4.87% (inactive) |
| c1cc(-c2ccc3[nH]ccc3c2)n2ccnc2c1 | 62.4% (active) |
| Cc1c(OC(C)C(=O)N[C@@H](Cc2ccccc2)C(=O)O)ccc2c3c(c(=O)oc12)CCCC3 (stereo not given in full) | -2.05% (inactive) |
| Cc1ccc(-c2nc(C#N)c(NCCCn3ccnc3)o2)cc1 | 34.1% (active) |
| COc1cccc(NC(=O)CN(C)C(=O)/C=C/c2cc(OC)ccc2OC)c1 | 82.6% (active) |
| COc1nc(N=C(N)N)nc2c(C)cccc12 | 83.6% (active) |
| O=C(CCC(=O)N/N=C/c1ccc(Br)o1)N/N=C/c1ccc(Br)o1 | 88.2% (active) |
| CC(OC(=O)c1ccccc1NCCO)C(=O)Nc1ccnn1C(C)C (stereo not given) | 83.3% (active) |

| SMILES | inhibition |
| --- | --- |
| O=C(Nc1ccc2nccnc2c1)c1ccco1 | 515% [above what the read-out allows, likely interference] (active) |
| CC(C)n1ncc2c(C(=O)NCc3ccccc3CN(C)C)cc(C3CC3)nc21 | 108% (active) |
| COc1ccc(C2NC(=O)c3ccccc3N2)cc1 (stereo not given) | 122% (active) |
| Cc1ccc(S(=O)(=O)N2C[C@@H](C)[C@]3(C2)[C@H](O)[C@H](OC(=O)NCc2ccccc2)C[C@H]2C(=O)N(c4ccccc4)C(=O)[C@H]23)cc1 | -1.04% (inactive) |
| CN1C(=O)c2ccc(NC(=O)c3c(F)c(F)c(F)c(F)c3F)cc2C1=O | 651% [above what the read-out allows, likely interference] (active) |
| OC[C@@H]1CN(Cc2cccs2)C[C@H](n2cnc3c(Nc4ccccc4)ncnc32)O1 | 64.2% (active) |
| CCCCOc1ccc(-c2nnc(-c3ccco3)o2)cc1 | 140% (active) |
| Cc1ccc(C2Nc3ccccc3C(=O)N2CCN2CCNC2=O)cc1 (stereo not given) | -5.86% (inactive) |
| COC(=O)c1c(-c2ccsc2)oc2ccc(-c3cc(OC)c(OC)c(OC)c3)cc12 | -4.81% (inactive) |
| CC(C)OCCCNc1ncnc2c1[nH]c1ccc(F)cc12 | 97.1% (active) |
| COc1cccc2[nH]c(C(=O)NCCc3ccccc3)cc12 | 961% [above what the read-out allows, likely interference] (active) |
| NC(=O)C1CCN(C(=O)COc2ccc3c4c(c(=O)oc3c2)CCC4)CC1 | -5.33% (inactive) |
| O=C(O)Cc1sc(-c2ccc(C(=O)O)cc2)nc1-c1ccccc1 | -7.95% (inactive) |
| O=C(CCc1ccccc1)Nc1cccc(-c2nnc(-c3ccco3)o2)c1 | 69.8% (active) |
| COCCCNC(=S)N(CCN(C)C)Cc1cc2cc3c(cc2[nH]c1=O)OCCO3 | 41% (active) |
| COc1ccc(NC(=O)N2CCC(Cc3ccccc3)CC2)cc1 | 23.6% (active) |
| Cc1cc(NC(C)C)n2c(nc3ccccc32)c1C#N | 181% (active) |
| CCOC(=O)c1[nH]c2ccc(OC)cc2c1NC(=O)CCN1CCN(Cc2ccccc2)CC1 | -6.9% (inactive) |
| O=C(c1cc(-c2ccc(Cl)s2)nc2ccccc12)N1CCOCC1 | 83% (active) |
| Cc1cccc2c1-c1sc(C(=O)NCCCN3CCc4ccccc4C3)cc1CO2 | -4.07% (inactive) |
| COc1ccc2oc(=O)c(C(=O)NCc3ccccn3)cc2c1 | -4.05% (inactive) |
| CN(C)CCCNC(=O)c1ccc2[nH]c3ccccc3c2c1 | 96.7% (active) |
| COCC(C)OC(=O)c1c(N)n(CCCN2CCOCC2)c2nc3ccccc3nc12 (stereo not given) | -2.55% (inactive) |
| CC(Nc1nc(N2CCOCC2)nc2ccccc12)c1ccccc1 (stereo not given) | 31% (active) |

| SMILES | inhibition |
| --- | --- |
| CN1CCN(CCCNC(=O)c2ccc(/C=C3\Oc4ccccc4N(Cc4ccc(Cl)cc4)C3=O)cc2)CC1 | -4.56% (inactive) |
| CS(=O)(=O)Nc1ccc(C2=NN(S(C)(=O)=O)C(c3cccs3)C2)cc1 (stereo not given) | -3.93% (inactive) |
| Cc1cccc(NC(=O)c2sc3nc(N4CCOCC4)c4c(c3c2N)CCCC4)c1 | 77% (active) |
| COc1ccc(-n2cc(CN(C)Cc3n[nH]c(=O)[nH]3)c(-c3cccc(F)c3)n2)cc1 | 37.4% (active) |
| Cc1cc(C)cc(NC(=O)CSc2ccccc2)c1 | 58.2% (active) |
| Nc1nc2n(n1)C(c1ccco1)CC(c1ccc(Cl)c(Cl)c1)N2 (stereo not given) | 199% (active) |
| Nc1ccccc1-c1nc2ccncc2[nH]1 | 0.69% (inactive) |
| Cc1cnc(C(=O)OCC(=O)N2CCc3ccccc32)cn1 | 99.3% (active) |
| CCOc1ccc2nc(NCCNS(=O)(=O)c3ccccc3)c(C#N)cc2c1 | 15.8% (active) |
| Cc1nc2c(-c3ccccc3)c(C)[nH]n2c(=O)c1Cl | 81.2% (active) |
| O=C(Nc1cccc2ccccc12)N1CCN(Cc2ccc3c(c2)OCO3)CC1 | 34.8% (active) |
| CC1(C)Cc2c(C#N)c(SCc3nc4ccccc4[nH]3)nc(N3CCOCC3)c2CO1 | -4.7% (inactive) |
| CCC(=O)Nc1ccc2nn(-c3ccc(F)cc3)nc2c1 | 70% (active) |
| CCOC(=O)NN1C(=O)c2ccccc2NC1c1cccc(O)c1 (stereo not given) | 100% (active) |
| CC1(C(=O)NCc2ccc(F)c(F)c2)Cc2c(-c3ccc4c(c3)OCO4)ccnc2O1 (stereo not given) | 108% (active) |
| CCCCNc1c(-c2cccc(Sc3ccc(OC)cc3)c2)nc2ccccn12 | 32.5% (active) |
| CCCS(=O)(=O)Nc1c(C(=O)O)[nH]c2ccccc12 | 48.1% (active) |
| Cc1ccc(NC(=O)CN(C)C(=O)COC(=O)c2nccnc2N)cc1 | -3.67% (inactive) |
| O=C(CN1C(=O)c2cccc3cccc(c23)C1=O)N1CCCCC1 | 53.9% (active) |
| CN(CCOc1ccccc1)C(=O)c1cc(-c2ccco2)nc2ccccc12 | -2.35% (inactive) |
| COCCCNC(=O)/C(C#N)=C/c1c(N2CCCCCC2)nc2ccccn2c1=O | 50.5% (active) |
| CC12CCC(C(=O)N3CCN(c4ncccn4)CC3)(c3nc4ccccc4nc31)C2(C)C (stereo not given) | 143% (active) |
| CCc1cc(=O)oc2cc(C)cc(OCC(=O)N3CCC[C@@H]3C(=O)O)c12 | 54.6% (active) |
